# In the library only some 1.9% were active in any assay of this set; here they are far more common.
# BRCA1 expr act = activators of BRCA1 expression. MCF7-BRCA1-FFLuc reporter, luminescence, 48 h; response scale: scaled: vehicle 0%, 10 µM genistein 100%. 1.1% of 380,000 active. Potency, µM (highest dose often 46.1 µM), for inactives: at the highest dose activation, hits mostly activators. AID 624202; further: potency means the concentration at half of the fitted maximal effect; nearly all actives have a fitted effect of over 80% in size
#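 Luminescence from a BRCA1-driven firefly luciferase in MCF7 cells was the read-out, taken 15 min after substrate addition following 48 h compound exposure at 37 °C. Data were normalized to a 10 microM genistein control and DMSO vehicle.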
# RXFP1 ag = agonists of human relaxin receptor RXFP1; Q9HBX9; HEK293T-RXFP1 cAMP TR-FRET, 30 min; response scale: percent of porcine relaxin response, buffer zero; Potency, µM (top dose mostly 57.5 µM), without a hit: top-dose activation, actives largely listed as activators; 0.3% of 370,000 active; AID 2676; further: potency means the concentration at half of the fitted maximal effect; on the % scale 0 is the no-effect control and ±100 the full control effect; nearly all actives have a fitted effect of over 60% in size
#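 Agonist response is measured as cAMP accumulation in an RXFP1-transfected HEK293T line under PDE4 inhibition. Values are scaled between buffer-only and 29 nM porcine relaxin, and EC50s come from standard Hill equation fits.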
# RXFP1 antagonist = RXFP1 (human) relaxin receptor antagonism | AID 1259400 | HEK293-RXFP1, relaxin-stimulated cAMP HTRF, 30 min; hits give low values | activity change, negative = inhibition, % at 57.5 µM | 0.59% of 350,000 active;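 active means activity change of -60% or lower, but not beyond a set lower limit; inconclusive means change between -60% and -40%, or beyond the set limit; inactive means change above -40%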; further: on the % scale 0 is the no-effect control and ±100 the full control effect
# NPSR antag = antagonists of human neuropeptide S receptor cAMP signaling; Potency, µM (titrated, usually from 38.3 µM), for inactives: top-dose activity change, negative = inhibition, most hits filed as inhibitors; AID 1461; 1% of 220,000 active; Q6W5P4; CHO-NPSR cells, cAMP TR-FRET, antagonist mode; further: potency means the concentration at half of the fitted maximal effect; on the % scale 0 is the no-effect control and ±100 the full control effect; nearly all actives have a fitted effect of over 50% in size
# Target sequence (Q6W5P4 whole entry, looked up): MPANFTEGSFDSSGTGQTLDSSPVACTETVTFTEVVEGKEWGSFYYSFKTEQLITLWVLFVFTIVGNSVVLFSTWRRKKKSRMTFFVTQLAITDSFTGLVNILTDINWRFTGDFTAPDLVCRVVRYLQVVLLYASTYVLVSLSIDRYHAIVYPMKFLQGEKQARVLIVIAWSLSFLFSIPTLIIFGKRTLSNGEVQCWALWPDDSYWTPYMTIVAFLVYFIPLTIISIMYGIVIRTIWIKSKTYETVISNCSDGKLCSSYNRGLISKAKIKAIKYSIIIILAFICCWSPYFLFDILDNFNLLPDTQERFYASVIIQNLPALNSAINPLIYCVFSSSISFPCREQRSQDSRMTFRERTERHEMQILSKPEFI
# Giardia kill = kills Giardia lamblia; Giardia lamblia trophozoite viability; activity change, % at 7.66 µM, hits read low; 0.15% of 340,000 active; AID 540267; in the data active means activity change below about -80%; inconclusive means between about -30% and that limit;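 further: parasites exposed to compound for two days anaerobically before the ATP read; on the % scale 0 is the no-effect control and ±100 the full control effect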
#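 Giardia trophozoites, 100 cells per well, were exposed to compounds for 48 hrs at 37 deg C under anaerobic conditions; viability was then read as ATP content by bioluminescence after 15-30 min at room temperature.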
# IL2 activator = activators of IL-2 | IL-2 activation reporter assay, cell-based qHTS; stimulated with anti-CD3/CD4/CD28 beads; in transgenic mouse T cells | activation, % (series mostly up to about 46 µM) | 0.065% of 360,000 active; in the data active means activation above about 50%; inconclusive means mostly about 30% to 49%; further: 0% is about no effect
#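 Screening format: compound pinned onto unstimulated transgenic mouse T cells, 60 min incubation, then anti-CD3/anti-CD4/anti-CD28 bead stimulation for 18 hours at 37 degrees C, followed by EGFP and DsRed detection.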
# Active calls of the source: *; ? = inconclusive; . = no result given; ! = not confirmed by another sample; [ ] = remark or other dose. Unless noted, the call rests on the fitted dose curve; in most records, active means well fitted curve in the direction sought with a large enough effect; inconclusive means small, poorly fitted or top-dose-only effect, or another doubt; inactive means no such curve, though single readings can be large; an effect the other way counts as inactive or inconclusive.
SMILES,BRCA1 expr act,RXFP1 ag,RXFP1 antagonist,NPSR antag,Giardia kill,IL2 activator
COc1ccc(NC(=O)c2sc3nc(-c4cccnc4)ccc3c2N)cc1OC,27%,0%,-3,0%[7.67 µM],48,94*
N#CC(C#N)=c1ccc2c(c1)NC1(CCCCC1)N=2,-101%,-13%,.,10µM*,-5,-6
COc1ccc(C(NC(C)=O)c2ccc3cccnc3c2O)cc1OC (stereo not given),-74%,.,.,.,.,.
CCC(C)(C)C1CCc2c(sc(NC(=O)c3ccccc3C(=O)O)c2C#N)C1 (stereo not given),-5%,0%,-69*,?,-6,0
O=[N+]([O-])c1ccc(/C=N/N=C/c2ccc([N+](=O)[O-])o2)o1,-84%,0%,-11,5µM*,-18,-8
CC(C)(C)NC(=O)N1CCN(c2nc3ccc(Cl)cc3s2)CC1,10µM*,-1%,-12,.,-7,-4
CC(c1ccccn1)N(C)C(=O)c1ccc2nc(Cc3ccccc3F)oc2c1 (stereo not given),11µM*,0%,-3,.,4,0
CSc1ccc(CCNC(=O)CCCn2c(=O)c3cccn3c3ccccc32)cc1,.,4%,-75*,.,.,.
Cc1ccc(C)c(N2CCN(C(=O)C3CCCN(c4ncnc5c4nc4n5CCCCC4)C3)CC2)c1 (stereo not given),-40%,3%,-83*,.,-12,-2
CCOc1ccccc1NC(=O)CSc1nnc(CC)c(CC)n1,.,1%,-13,.,.,.
N/C(=N\OC(=O)c1cccs1)C1(c2ccc(Cl)cc2Cl)CC1,25%,1%,-115*,10%,0,4
O=C(Nc1cccc(Cl)c1)N1CCc2ccccc2C1,?,2%,-1,.,8,-1
CCc1ccccc1NC(=O)c1ccc2[nH]c(C)c(C)c2c1,8.9µM*,-2%,.,.,.,.
COc1cccc(-c2cn3c(n2)sc2cc(C(=O)NCc4ccccc4F)ccc23)c1,.,0%,8,.,.,.
COCC(=O)O[C@]1(CCN(C)CCCc2nc3ccccc3[nH]2)CCc2cc(F)ccc2[C@@H]1C(C)C,-36%,1%,-30,10µM*,9,0
CCOC(=O)c1sc(=NC(=O)c2cccc(OC)c2)n(C)c1C,?,3%,-6,10µM*,-4,-1
N/C(=N\OC(=O)c1ccc(Br)cc1)c1ccncc1,4µM*,-1%,5,4%,-19,-2
CC1CCCN(c2ncnc3c2nc2n3CCCCC2)C1 (stereo not given),11µM*,4%,.,.,.,.
C=C1NN(C(C)C(=O)O)C(=O)N1c1ccc(OCc2ccccc2)cc1 (stereo not given),0%,.,.,.,.,.
COc1ccc(N2CCN(C(=O)c3cnn(-c4ccc(OC)cc4)c3C3CCN(C(=O)OC(C)(C)C)CC3)CC2)cc1,.,7%,-9,.,.,.
C=C1C=C(C(F)F)n2ncc(C(=O)NCc3ccc(OC)cc3)c2N1,-13%,.,.,.,.,.
O=C(Nc1ccc(NC(=O)c2cccs2)cc1)c1cccs1,24%,8%,-31,.,10,1
Cc1ccc(NC(=O)COc2ccc3c(c2)OCO3)c(Cl)c1,14µM*,3%,-22,.,-6,0
Cc1cccc(-n2nc([N+](=O)[O-])c(=NC3CCN(Cc4ccccc4)CC3)n2O)c1,-68%,5%,1,-5%,-84*,0
C=CCn1c(=O)/c(=C/c2ccsc2)s/c1=C(\C#N)C(=O)NCCN1CCOCC1,-5%,.,-12,.,12,60*
SMILES,BRCA1 expr act,RXFP1 ag,RXFP1 antagonist,NPSR antag,Giardia kill,IL2 activator
O=C(Nc1ccccc1-c1nc2ccccc2[nH]1)c1ccc(N2C(=O)CCC2=O)cc1,-19%,0%,-9,-25%,-12,111*
CCCCOC(=O)C1=C(C)N(C)C(=O)NC1c1cc2c(cc1Br)OCO2 (stereo not given),-14%,.,1,.,.,0
CC(=O)NC(c1ccc2ccccc2c1)c1ccc2cccnc2c1O (stereo not given),-85%,2%,-70*,.,-3,-2
O=C(Nc1ccc(S(=O)(=O)N(Cc2ccccc2)c2ccccc2)cc1)c1ccc([N+](=O)[O-])cc1,.,0%,-6,.,.,.
Cc1ccc(NC(=O)c2ccc(OC(=O)COc3cccc(Cl)c3)cc2)cc1,3.5µM*,3%,2,15%,?,0
C=Cc1ccc(Cn2c(=O)n(-c3ccc(C)cc3)c(=O)c3c2c2cc(OC)ccc2n3C)cc1,-3%,0%,.,.,.,.
Oc1ccc(Br)cc1C1C=C(c2ccc3c(c2)OCO3)NC(c2c(F)cccc2Cl)N1 (stereo not given),-28%,.,.,.,-3,.
O=C(Nc1ccccc1)C(c1ccccc1)C1CCCC1 (stereo not given),-27%,-2%,-70*,-27%,2,4
O=C(c1ccc(F)cc1)C1CCN(CCn2c(=O)[nH]c3ccccc3c2=O)CC1,-6%,-1%,-16,1.6µM*!,4,0
C#CC(=O)N(c1cc(OC)ccc1OC)C(C(=O)NC1CCCC1)c1cccs1 (stereo not given),-51%,0%,-1,10µM*,2,-1
CCc1nnc(NC(=O)C=C(C)C)s1,73%,2%,1,11%,-18,0
Cc1sc(N/N=C/c2ccco2)nc1-c1ccccc1,-15%,0%,-89*,12%,10,-1
Cn1nnc2c(NCc3ccco3)ncnc21,13%,.,.,.,.,.
Cc1cc(C)cc(NC(=O)c2cc(Cl)sc2Cl)c1,11%,2%,-19,6%,3,-2
Cc1ccc2c(C(=O)CNC3=NCCS3)c(C)[nH]c2c1,-10%,.,.,.,.,.
O=[N+]([O-])c1ccc2oc(-c3ccccc3)nc2c1,3.2µM*,0%,-5,4%,-7,0
O=C(CN1C(=O)C2CCCCC2C1=O)Nc1ccccc1N1CCCC1 (stereo not given),-1%,-1%,-99*,.,28,0
CN(C)CCOCCOc1ccc(Cl)cc1C(C)(C)C,-49%,-1%,?,37%,-6,-1
Oc1c(Br)cc(/C=N/Nc2ccc(Cl)nn2)cc1Br,-45%,-1%,-6,.,3,-3
